Consider 28 compounds from PubChem BioAssay.

Experiment [1] concerns the target ATP-dependent translocase ABCB1 (Homo sapiens) (UniProt P08183). Briefly: MDR1 (ABCB1) efflux transporter inhibition, cell-based (AID 377). The note with it: MDR1-expressing cells, fluorescent substrate accumulation slope; stronger effect = higher value; concentration not given here.
A short description of experiment [2]: hESC survival regulators, cell-based (AID 493140; call rule not given here;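 further: cells exposed to compounds for four days before counting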). The settings on record: human embryonic stem cell survival screen; stronger effect = higher value.
A short description of experiment [3]: liver-stage malaria parasite growth inhibition, primary screen, cell-based, HepG2, luciferase luminescence, HepG2 viability (AID 624349; in the data active means parasite load remaining mostly below about 12%, no sharp cut-off; inactive means mostly above about 10%;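 further: 100% = mean of DMSO negative control wells on the same plate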). The note with it: P. berghei liver stage in HepG2, luciferase luminescence, concentration not given here; parasite load remaining: stronger effect = lower value; viability: measured here: HepG2 viability without parasites.

Molecules are shown by their SMILES. Records with an inconclusive call do not appear. Calls of active or inactive are those of the source. Unless noted, no stated cut-off is given here; in the data, active means fluorescence slope change above about 50%; inconclusive means mostly about 31% to 49%; inactive means weaker than that.

Chain of ATP-dependent translocase ABCB1 (Homo sapiens) (P08183 whole entry, looked up): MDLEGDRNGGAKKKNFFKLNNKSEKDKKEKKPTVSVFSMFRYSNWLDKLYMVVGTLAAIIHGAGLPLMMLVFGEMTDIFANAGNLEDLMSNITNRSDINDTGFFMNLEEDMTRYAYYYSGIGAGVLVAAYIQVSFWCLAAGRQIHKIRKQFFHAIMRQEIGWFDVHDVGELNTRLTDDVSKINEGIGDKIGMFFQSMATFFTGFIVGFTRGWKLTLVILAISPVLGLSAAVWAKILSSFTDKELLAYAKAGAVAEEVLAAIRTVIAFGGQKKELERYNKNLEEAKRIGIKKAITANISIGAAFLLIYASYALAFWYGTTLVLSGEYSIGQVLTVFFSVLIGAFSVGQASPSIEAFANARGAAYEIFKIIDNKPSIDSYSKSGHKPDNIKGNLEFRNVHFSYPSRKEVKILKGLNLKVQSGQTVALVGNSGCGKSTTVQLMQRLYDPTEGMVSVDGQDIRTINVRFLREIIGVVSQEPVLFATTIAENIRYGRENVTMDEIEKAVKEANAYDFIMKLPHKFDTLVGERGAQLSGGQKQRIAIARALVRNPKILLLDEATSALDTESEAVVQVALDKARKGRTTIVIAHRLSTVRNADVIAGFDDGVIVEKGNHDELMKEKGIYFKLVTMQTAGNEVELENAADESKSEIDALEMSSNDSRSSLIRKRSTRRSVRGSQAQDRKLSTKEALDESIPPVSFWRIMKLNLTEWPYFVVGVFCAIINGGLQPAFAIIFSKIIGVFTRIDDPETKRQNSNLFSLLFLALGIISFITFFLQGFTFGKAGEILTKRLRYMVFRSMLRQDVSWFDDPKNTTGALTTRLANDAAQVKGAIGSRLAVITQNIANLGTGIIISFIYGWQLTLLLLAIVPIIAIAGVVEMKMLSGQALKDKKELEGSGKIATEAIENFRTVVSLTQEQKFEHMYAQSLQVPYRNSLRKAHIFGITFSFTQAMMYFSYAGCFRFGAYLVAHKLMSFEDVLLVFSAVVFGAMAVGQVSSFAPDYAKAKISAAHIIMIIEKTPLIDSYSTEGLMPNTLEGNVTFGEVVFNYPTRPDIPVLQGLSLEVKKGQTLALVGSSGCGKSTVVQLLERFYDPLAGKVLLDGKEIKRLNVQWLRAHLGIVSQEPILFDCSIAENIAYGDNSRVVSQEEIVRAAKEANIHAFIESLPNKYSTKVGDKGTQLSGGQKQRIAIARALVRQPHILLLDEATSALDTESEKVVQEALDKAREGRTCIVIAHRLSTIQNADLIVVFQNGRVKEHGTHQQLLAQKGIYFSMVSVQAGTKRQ

`COC(=O)C1[C@H]2C[C@H]3c4[nH]c5ccccc5c4CCN3C[C@H]2CC[C@@H]1O` (stereo not given in full): the fluorescence slope change in experiment [1] was 78.8% (active).
As to `On1ccccc1=S`, in experiment [1], the fluorescence slope change was 9% (inactive).
In the case of `CC1(C)S[C@@H]2[C@H](NC(=O)C(NC(=O)N3CCNC3=O)c3ccccc3)C(=O)N2[C@H]1C(=O)O` (stereo not given in full), in experiment [1], the fluorescence slope change is 25.1% (inactive).
As to `CC1O[C@H](O[C@]2(O[C@H]3CC[C@@]4(C)C(=CC[C@H]5[C@@H]6C[C@H]7[C@H]([C@H](C)[C@H]8CC[C@H](C)CN87)[C@@]6(C)CC[C@@H]54)C3)C[C@@H](O[C@@H]3OC(CO)[C@@H](O)[C@@H](O)C3O)[C@@H](O)C(CO)O2)C(O)[C@@H](O)[C@H]1O` (stereo not given in full), the fluorescence slope change in experiment [1] was 75.1% (active). Further, in experiment [2], the survival is 4.89 (inactive). In experiment [3], the parasite load remaining is 74.2% (inactive) and the viability was determined as 82%.
`CCOc1ccc2ccccc2c1C(=O)NC1C(=O)N2C1SC(C)(C)C2C(=O)O` (stereo not given): the fluorescence slope change in experiment [1] was 71.1% (active).
With `COc1ccc([C@@H]2CC(=O)c3c(O)cc(O[C@@H]4OC(CO[C@@H]5OC(C)[C@H](O)[C@H](O)C5O)[C@@H](O)[C@@H](O)C4O)cc3O2)cc1O` (stereo not given in full), the fluorescence slope change in experiment [1] was 9.9% (inactive). Besides, the survival in experiment [2] was 9.92 (inactive). For the same compound, in experiment [3], the parasite load remaining is 71.5% (inactive) and the viability was 80.9%.
As to `CC1OC(O[C@H]2/C=C/C=C/C=C/C=C/C=C/C=C/C=C/[C@H](C)[C@@H](O)[C@@H](C)[C@H](C)OC(=O)C[C@H](O)C[C@H](O)CC[C@@H](O)[C@H](O)C[C@H](O)C[C@]3(O)C[C@H](O)[C@@H](C(=O)O)[C@H](C2)O3)C(O)C(N)C1O` (stereo not given in full), in experiment [1], the fluorescence slope change was 94.6% (active). Also, in experiment [2], the survival is 10.9 (inactive). For the same compound, in experiment [3], the parasite load remaining is 50.3% (inactive) and the viability is 92.5%.
Consider `C=C1C(=O)O[C@H]2C1CC/C(C)=C/CC[C@@]1(C)O[C@H]21` (stereo not given in full), for which the fluorescence slope change in experiment [1] was 20.5% (inactive).
The same measure, in the same setting: with `COc1ccc2cc3n(c(=O)c2c1OC)CCc1cc2c(cc1-3)OCO2` the figure was 57.9% (active); with `C[C@H](CCC(=O)O)[C@H]1CC[C@H]2[C@@H]3C(O)C[C@@H]4CC(O)CC[C@]4(C)[C@H]3CC[C@]12C` (stereo not given in full), 167% (active); with `O=C(O)CCCC[C@@H]1SCC2NC(=O)NC21` (stereo not given in full), 79.8% (active).
Still for that read-out and setting: the same measure for `Nc1ccc(S(=O)(=O)Nc2ccc3nccnc3c2)cc1`: 6.1% (inactive).
For `CCCC(=O)Nc1ncnc2c1ncn2[C@@H]1O[C@@H]2COP(=O)(O)O[C@@H]2C1OC(=O)CCC` (stereo not given in full), in experiment [1], the fluorescence slope change is 80% (active). The survival in experiment [2] is 3.33 (inactive).
Turning to `C=C1CC23CC4C5[C@@]6(C)C[C@H](OC(=O)c7ccccc7)[C@@H](OC(C)=O)[C@@]57C2[C@H](OC(C)=O)[C@@H]1[C@H](O)[C@H]3[C@H]7N4C6`, in experiment [1], the fluorescence slope change was 12.6% (inactive). Moreover, the survival in experiment [2] is 4.92 (inactive).
On to `C[C@@H]1C(=O)O[C@H]2CC34[C@H]5C[C@@H](C(C)(C)C)C36[C@@H](OC(=O)[C@@H]6O)OC4(C(=O)O5)[C@]21O` (stereo not given in full), for which the fluorescence slope change in experiment [1] is 57.6% (active). Besides, in experiment [2], the survival is 10.1 (inactive). Further, in experiment [3], the parasite load remaining is 79.2% (inactive) and the viability was 79.7%.
For `CO[C@@H]1[C@@H](OC2OC(C)C(OC3CC(C)(O)C(OC(=O)CC(C)C)C(C)O3)C(N(C)C)C2O)[C@@H](CC=O)C[C@@H](C)[C@@H](O)/C=C/C=C/C[C@@H](C)OC(=O)C[C@H]1OC(C)=O` (stereo not given in full), in experiment [1], the fluorescence slope change is 127% (active). For the same compound, the survival in experiment [2] was 16.8 (inactive). Besides, in experiment [3], the parasite load remaining is 90.7% (inactive) and the viability worked out at 92.1%.
For `CC(C)N1CCN(c2ccc(OC[C@@H]3CO[C@@](Cn4cncn4)(c4ccc(Cl)cc4Cl)O3)cc2)CC1`, in experiment [1], the fluorescence slope change was 82.8% (active). Moreover, the survival in experiment [2] is 7.75 (inactive). In addition, in experiment [3], the parasite load remaining was 57.7% (inactive) and the viability was determined as 72.8%.
For `CC[C@H](C)[C@H]1O[C@]2(CC[C@@H]1C)C[C@@H]1C[C@@H](C/C=C(\C)C(O[C@H]3C[C@H](OC)[C@@H](O[C@H]4C[C@H](OC)[C@@H](O)[C@H](C)O4)[C@H](C)O3)[C@@H](C)/C=C/C=C3\CO[C@@H]4[C@H](O)C(C)=C[C@@H](C(=O)O1)[C@]34O)O2` (stereo not given in full), the fluorescence slope change in experiment [1] is 136% (active). In addition, the survival in experiment [2] was 17.6 (inactive). Further, in experiment [3], the parasite load remaining is 93.7% (inactive) and the viability was determined as 89.6%.
On to `CN(N=O)C(=O)N[C@@H]1C(O)OC(CO)[C@@H](O)[C@H]1O` (stereo not given in full), for which, in experiment [1], the fluorescence slope change is 25.6% (inactive).
With `NCC1OC(OC2C(N)CC(N)C(OC3OC(CO)C(O)C(N)C3O)C2O)C(O)C(O)C1O` (stereo not given), the fluorescence slope change in experiment [1] is 9.9% (inactive). In addition, in experiment [2], the survival was 5.58 (inactive). Further, in experiment [3], the parasite load remaining is 77.1% (inactive) and the viability was 78.9%.
Take `COc1cc2cc(N(C)CCCNC(=O)C3CCCO3)cc(N)c2cc1OC` (stereo not given): the fluorescence slope change in experiment [1] was 52.5% (active).
Take `CC1=C(C(=O)O)N2C(=O)[C@@H](NC(=O)[C@H](N)c3ccc(O)cc3)C2SC1` (stereo not given in full): in experiment [1], the fluorescence slope change is 66.4% (active).
As for `CC1CCC2(OC1)O[C@H]1C[C@H]3[C@@H]4CC[C@H]5C[C@@H](O)CC[C@]5(C)[C@H]4CC(=O)[C@]3(C)[C@H]1[C@@H]2C` (stereo not given in full), the fluorescence slope change in experiment [1] is 74.2% (active). Also, in experiment [2], the survival is 3.25 (inactive).
Regarding `NCC[C@H](O)C(=O)NC1CC(N)C(OC2OC(CN)C(O)C(O)C2O)C(O)C1OC1OC(CO)C(O)C(N)C1O` (stereo not given in full), in experiment [1], the fluorescence slope change is 13.3% (inactive). The survival in experiment [2] was 1.75 (inactive). In addition, in experiment [3], the parasite load remaining was 68.1% (inactive) and the viability amounted to 76.6%.
`NCC1OC(OC2C(N)CC(N)C(OC3OC(CO)C(O)C(N)C3O)C2O)C(N)CC1O` (stereo not given): the fluorescence slope change in experiment [1] is -2% (inactive). Besides, in experiment [2], the survival is 1.08 (inactive). Moreover, in experiment [3], the parasite load remaining is 57.1% (inactive) and the viability came to 77.2%.
As to `Nc1cccc2c1C(=O)c1cccc(N)c1C2=O`, the fluorescence slope change in experiment [1] is 105% (active).
With `CC[C@H]1OC(=O)[C@H](C)[C@@H](OC2CC(C)(OC)C(O)C(C)O2)[C@H](C)[C@@H](OC2OC(C)CC(N(C)C)C2O)[C@](C)(O)C[C@@H](C)/C(=N\OCOCCOC)[C@H](C)[C@@H](O)[C@]1(C)O` (stereo not given in full), in experiment [1], the fluorescence slope change is 66.5% (active). Besides, the survival in experiment [2] is 6.25 (inactive).
Take `CCC(=O)OC1C(C)OC(OC2C(C)OC(O[C@H]3[C@@H](CC=O)C[C@@H](C)[C@@H](O)/C=C/C=C/C[C@@H](C)OC(=O)C[C@@H](OC(=O)CC)[C@@H]3OC)C(O)C2N(C)C)CC1(C)O` (stereo not given in full): the fluorescence slope change in experiment [1] is 72% (active). Moreover, in experiment [2], the survival is 16.6 (inactive). Besides, in experiment [3], the parasite load remaining is 77.4% (inactive) and the viability was found to be 89%.
